Test results: PubChem BioAssay (NCI)
About 83,000 compounds went through this panel and 20% of them were active in at least one assay; those are over-represented in the sample as a whole.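 Method: cells in 96-well plates; compound added at one concentration; 48 h incubation; percent growth measured; values under 10 scored active.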 A number with no mark means an inactive call. Calls of active or inactive are those of the source.

Tests used:
Test in all cases: NCI-60 one-dose screen, 48 h (100 = growth as untreated, 0 = no growth, -100 = all killed)
DU-145 prostate = conditions: 10 µM unless noted
K-562 leukemia = conditions: 10 µM unless noted
MALME-3M melanoma = conditions: 10 µM unless noted
RXF 393 renal = conditions: 10 µM unless noted
SF-295 CNS = conditions: 10 µM unless noted
UACC-257 melanoma = conditions: 10 µM unless noted
SNB-19 CNS = conditions: 10 µM unless noted
SK-MEL-5 melanoma = conditions: 10 µM unless noted
LOX IMVI melanoma = conditions: 10 µM unless noted
SK-MEL-2 melanoma = conditions: 10 µM unless noted
ACHN renal = conditions: 10 µM unless noted
HL-60(TB) leukemia = conditions: 10 µM unless noted
CCRF-CEM leukemia = conditions: 10 µM unless noted
MOLT-4 leukemia = conditions: 10 µM
IGROV1 ovarian = conditions: 10 µM
OVCAR-3 ovarian = conditions: 10 µM unless noted
NCI/ADR-RES ovarian = conditions: 10 µM unless noted
T-47D breast = conditions: 10 µM unless noted
HCC-2998 colon = conditions: 10 µM unless noted
OVCAR-8 ovarian = conditions: 10 µM unless noted

Row | SMILES | growth (DU-145 prostate) | growth (K-562 leukemia) | growth (MALME-3M melanoma) | growth (RXF 393 renal) | growth (SF-295 CNS) | growth (UACC-257 melanoma) | growth (SNB-19 CNS) | growth (SK-MEL-5 melanoma) | growth (LOX IMVI melanoma) | growth (SK-MEL-2 melanoma) | growth (ACHN renal) | growth (HL-60(TB) leukemia) | growth (CCRF-CEM leukemia) | growth (MOLT-4 leukemia) | growth (IGROV1 ovarian) | growth (OVCAR-3 ovarian) | growth (NCI/ADR-RES ovarian) | growth (T-47D breast) | growth (HCC-2998 colon) | growth (OVCAR-8 ovarian)
1 | CC(=O)N1N=C(c2ccccc2)CC1c1sc(N(CCCl)CCCl)nc1Cl (stereo unspecified) | 99.5% | 80% | 109% | 97.5% | 92.5% | 92.2% | 86.1% | 99.1% | 103% | 87.1% | 99.2% | 98% | 93.5% | 86.7% | 101% | 96.4% | 99% | 82.3% | 96.4% | 
2 | Cc1ccccc1O | 120% | 119% | 115% | 102% | 135% | 106% | 107% | 106% | 91.5% | 109% | 103% | 110% | 103% | 107% | 102% | 130% | 100% | 94.9% | 99.4% | 103%
3 | O=S(=O)(c1ccc(Cl)cc1)C(Cl)(Cl)Cl | 49.4% | 19.6% | 9.32% (active) | -5.22% (active) | 78.2% | 28.2% | 82.9% | 42.5% | 35.1% | 25.1% | 26.1% | 1.02% (active) | 25.3% | 16.2% | 33.6% | -15.6% (active) | 29% | 11.4% | 18.3% | 58.5%
4 | CC(C)(C)NCC(O)c1ccccc1Cl (stereo unspecified) | -27.8% (active) | 17.5% | 35.8% | -19.8% (active) | -3.79% (active) | 54.5% | 27.8% |  | 35.1% | -20.2% (active) | 53.7% | 1.68% (active) | 10.5% | 31.6% | 45.5% | -25.7% (active) | 85.6% | 51.5% | -28.8% (active) | 9.87% (active)
5 | [O]=[Sn]([CH]1CCCCC1)[CH]1CCCCC1 | -98% (active) | -8.85% (active) | -72.2% (active) | -99% (active) | -85.6% (active) | -88.3% (active) | -84.4% (active) | -98.5% (active) | -89.6% (active) | -63.2% (active) | -99.3% (active) | 7.49% (active) | -42.2% (active) | 6.59% (active) | -90.9% (active) | -98% (active) | -83.2% (active) | -86.7% (active) | -98.6% (active) | -66.2% (active)
6 | CN=C(NN)NN | 111% | 113% | 103% | 109% | 102% | 109% | 121% | 107% | 98.1% | 109% | 108% | 119% | 87.2% | 102% | 112% | 102% |  | 106% | 103% | 99.3%
7 | CN1C(=O)NC(=O)C(N=Nc2ccc(Cl)cc2)C1=O (stereo unspecified) | 106% | 54.7% | 134% | 107% |  | 105% | 106% | 96% | 102% | 117% | 87.9% | 90.7% | 106% | 96% | 129% | 105% | 83.5% | 101% | 90.6% | 104%
8 | CC(C)N=C(NC(C)C)N1CC1 | 122% | 124% | 124% | 122% | 102% | 105% | 115% | 113% | 116% | 112% | 109% | 104% | 116% | 105% | 123% | 109% | 113% | 111% | 103% | 108%
